Holding throughout (parameters): scale not given: direction of the effect not stated beside the values
For assay [1], the target named is Protein translocase subunit SecA (Escherichia coli (strain K12)) (UniProt P10408). The experiment in a line: Assay to Identify E. coli SecA ATPase Inhibitors. In kind it is functional. The note with it: 30 µM.
In assay [2] the target is T1, Ubiquitin-activating enzyme e1, putative (Leishmania donovani (strain BPK282A1)) (UniProt E9BSI1).
T1 sequence (whole entry): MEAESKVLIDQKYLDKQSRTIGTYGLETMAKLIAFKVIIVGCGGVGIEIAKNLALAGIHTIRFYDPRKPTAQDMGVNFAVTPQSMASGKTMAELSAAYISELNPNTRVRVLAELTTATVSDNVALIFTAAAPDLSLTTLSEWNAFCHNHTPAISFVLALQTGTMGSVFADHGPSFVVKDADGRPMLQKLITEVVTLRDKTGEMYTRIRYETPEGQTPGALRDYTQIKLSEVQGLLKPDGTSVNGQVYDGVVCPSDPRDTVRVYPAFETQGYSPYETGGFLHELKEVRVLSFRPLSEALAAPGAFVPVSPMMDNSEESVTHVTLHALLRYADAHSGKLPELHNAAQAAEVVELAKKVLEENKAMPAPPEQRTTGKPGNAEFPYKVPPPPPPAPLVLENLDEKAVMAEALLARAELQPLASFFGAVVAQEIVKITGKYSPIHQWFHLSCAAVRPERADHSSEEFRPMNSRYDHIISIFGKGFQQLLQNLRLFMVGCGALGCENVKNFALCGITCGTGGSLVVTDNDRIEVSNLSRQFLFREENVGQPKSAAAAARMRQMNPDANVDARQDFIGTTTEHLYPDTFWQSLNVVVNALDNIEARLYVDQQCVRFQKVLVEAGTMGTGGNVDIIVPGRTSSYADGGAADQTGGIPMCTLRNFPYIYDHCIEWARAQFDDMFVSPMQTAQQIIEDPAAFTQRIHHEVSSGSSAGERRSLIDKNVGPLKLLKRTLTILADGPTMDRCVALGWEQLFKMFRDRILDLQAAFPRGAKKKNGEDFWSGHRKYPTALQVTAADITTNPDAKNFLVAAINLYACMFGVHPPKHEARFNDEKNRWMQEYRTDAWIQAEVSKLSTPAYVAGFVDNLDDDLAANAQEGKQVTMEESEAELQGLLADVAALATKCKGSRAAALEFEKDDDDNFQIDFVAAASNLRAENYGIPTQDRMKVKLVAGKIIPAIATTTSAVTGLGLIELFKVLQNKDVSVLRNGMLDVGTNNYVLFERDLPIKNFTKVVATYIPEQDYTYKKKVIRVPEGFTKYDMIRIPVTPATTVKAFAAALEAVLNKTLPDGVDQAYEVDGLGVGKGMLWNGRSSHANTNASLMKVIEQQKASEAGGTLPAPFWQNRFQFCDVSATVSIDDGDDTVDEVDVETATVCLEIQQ
In words: Leishmania donovani Ubiquitin Activating Enzyme (LdE1). In kind it is functional. The note with it: 30 µM.

The target in assay [3] is AMP-activated protein kinase, AMPK (Homo sapiens) (UniProt P54646+O43741+P54619+Q9UGJ0+Q9Y478+Q13131+Q9UGI9). In words: AMP-dependent Kinase enzyme assay. An in vitro enzyme assay that detects ADP turnover that is directly proportional to AMPK activity. This uses naive AMPK that is activated during the assay with MK-8722. In kind it is functional. As to conditions: 30 µM.

In assay [4] the target is Sialic acid-binding Ig-like lectin 9 (Homo sapiens) (UniProt Q9Y336). The experiment in a line: Hs-Siglec9 ALPHAscreen SOP 20170721. As to conditions: 10 µM. (In general: Alpha assays give light when donor and acceptor beads are brought close together.)
The subject of a further assay is Trypanosoma cruzi. The experiment in a line: Trypanosoma cruzi phosphomannomutase and mannose-1-phosphate guanylyltransferase assay. In kind it is functional. The note with it: 10 µM.
Assay [5] concerns the target T2, Arginase-2, mitochondrial (Homo sapiens) (UniProt P78540).
T2 sequence (whole entry): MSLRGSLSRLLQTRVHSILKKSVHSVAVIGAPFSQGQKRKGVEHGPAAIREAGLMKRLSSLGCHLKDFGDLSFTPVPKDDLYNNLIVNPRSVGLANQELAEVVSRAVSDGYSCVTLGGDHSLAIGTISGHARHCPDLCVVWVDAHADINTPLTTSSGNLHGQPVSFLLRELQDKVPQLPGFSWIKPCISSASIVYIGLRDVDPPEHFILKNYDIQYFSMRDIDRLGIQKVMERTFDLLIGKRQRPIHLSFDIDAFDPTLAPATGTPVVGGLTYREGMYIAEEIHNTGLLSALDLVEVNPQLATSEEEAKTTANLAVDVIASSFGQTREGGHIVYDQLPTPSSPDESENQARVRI
The experiment in a line: in vitro enzyme assay to detect the production of urea directly proportional to the activity of Arginase II. Further: in the data most compounds retested in dose-response had high values. The format is functional. As to conditions: 33.3 µM.

In assay [6] the target is T3, Proteasome subunit beta (Trypanosoma cruzi) (UniProt O96673).
T3 sequence (whole entry): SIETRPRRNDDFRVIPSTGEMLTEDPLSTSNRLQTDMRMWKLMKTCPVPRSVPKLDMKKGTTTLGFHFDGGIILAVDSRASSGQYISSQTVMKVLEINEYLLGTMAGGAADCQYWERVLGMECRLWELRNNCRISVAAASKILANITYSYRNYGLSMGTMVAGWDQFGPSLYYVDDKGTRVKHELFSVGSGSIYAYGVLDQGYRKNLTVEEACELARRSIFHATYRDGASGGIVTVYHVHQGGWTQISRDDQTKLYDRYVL
The experiment in a line: Trypanosoma cruzi proteasome chymotrypsin-like activity (TcProtChymo) assay. Further: in the data most compounds retested in dose-response had high values. The format is functional. As to conditions: 9.37 µM.

Another assay is filed under the species Homo sapiens. In words: To identify inhibition of the IFN signalling (Jak-Stat) pathway via expression of an eGFP reporter gene under the control of an IFN-stimulated response element (ISRE) containing MxA promoter. In kind it is functional. As to conditions: 30 µM. Background: In a reporter assay the amount or activity of a reporter protein is the signal.

Assay [7] has as its target T4, Tyrosyl-tRNA synthetase, putative (Trypanosoma cruzi (strain CL Brener)) (UniProt Q4DSP6).
T4 sequence (whole entry): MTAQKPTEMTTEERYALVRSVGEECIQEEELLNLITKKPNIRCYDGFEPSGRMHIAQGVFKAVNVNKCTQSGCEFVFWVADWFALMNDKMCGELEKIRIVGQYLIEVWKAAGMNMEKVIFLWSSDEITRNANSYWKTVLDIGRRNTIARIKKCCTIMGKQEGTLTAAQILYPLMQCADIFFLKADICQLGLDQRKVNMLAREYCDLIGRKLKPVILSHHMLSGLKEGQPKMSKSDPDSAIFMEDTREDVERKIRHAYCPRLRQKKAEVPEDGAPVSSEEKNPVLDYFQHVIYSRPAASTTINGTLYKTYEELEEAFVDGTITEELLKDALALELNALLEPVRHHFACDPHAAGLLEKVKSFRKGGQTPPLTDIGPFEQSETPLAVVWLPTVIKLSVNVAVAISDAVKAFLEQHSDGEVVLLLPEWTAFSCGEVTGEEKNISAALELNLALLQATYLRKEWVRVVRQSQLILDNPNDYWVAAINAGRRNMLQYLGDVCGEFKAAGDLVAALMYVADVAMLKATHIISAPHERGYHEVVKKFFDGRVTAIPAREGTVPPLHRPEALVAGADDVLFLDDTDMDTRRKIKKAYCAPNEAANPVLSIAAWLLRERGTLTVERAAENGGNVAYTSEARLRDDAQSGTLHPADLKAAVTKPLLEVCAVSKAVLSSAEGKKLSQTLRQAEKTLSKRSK
The experiment in a line: Trypanosoma cruzi tyrosyl tRNA synthetase (TcYRS) _High Tyrosine SOP. Further: in the data most compounds retested in dose-response had high values. In kind it is functional. As to conditions: 30 µM.

For assay [8], the target named is T4, Tyrosyl-tRNA synthetase, putative (Trypanosoma cruzi (strain CL Brener)). In words: Trypanosoma cruzi tyrosyl tRNA synthetase (TcYRS) SOP. The format is functional. The note with it: 30 µM.
The target of assay [9] is Chromo domain-containing protein 1 (Saccharomyces cerevisiae (strain ATCC 204508 / S288c) (Baker's yeast)) (UniProt P32657). The experiment in a line: ScCHD-1 Enzyme Inhibition Assay. Further: in the data most compounds retested in dose-response had high values. The note with it: 30 µM. In kind it is functional.

For some assays here: Entries with a potency or affinity are not part of this list.

Sequence of Protein translocase subunit SecA (Escherichia coli (strain K12)) (P10408 whole entry): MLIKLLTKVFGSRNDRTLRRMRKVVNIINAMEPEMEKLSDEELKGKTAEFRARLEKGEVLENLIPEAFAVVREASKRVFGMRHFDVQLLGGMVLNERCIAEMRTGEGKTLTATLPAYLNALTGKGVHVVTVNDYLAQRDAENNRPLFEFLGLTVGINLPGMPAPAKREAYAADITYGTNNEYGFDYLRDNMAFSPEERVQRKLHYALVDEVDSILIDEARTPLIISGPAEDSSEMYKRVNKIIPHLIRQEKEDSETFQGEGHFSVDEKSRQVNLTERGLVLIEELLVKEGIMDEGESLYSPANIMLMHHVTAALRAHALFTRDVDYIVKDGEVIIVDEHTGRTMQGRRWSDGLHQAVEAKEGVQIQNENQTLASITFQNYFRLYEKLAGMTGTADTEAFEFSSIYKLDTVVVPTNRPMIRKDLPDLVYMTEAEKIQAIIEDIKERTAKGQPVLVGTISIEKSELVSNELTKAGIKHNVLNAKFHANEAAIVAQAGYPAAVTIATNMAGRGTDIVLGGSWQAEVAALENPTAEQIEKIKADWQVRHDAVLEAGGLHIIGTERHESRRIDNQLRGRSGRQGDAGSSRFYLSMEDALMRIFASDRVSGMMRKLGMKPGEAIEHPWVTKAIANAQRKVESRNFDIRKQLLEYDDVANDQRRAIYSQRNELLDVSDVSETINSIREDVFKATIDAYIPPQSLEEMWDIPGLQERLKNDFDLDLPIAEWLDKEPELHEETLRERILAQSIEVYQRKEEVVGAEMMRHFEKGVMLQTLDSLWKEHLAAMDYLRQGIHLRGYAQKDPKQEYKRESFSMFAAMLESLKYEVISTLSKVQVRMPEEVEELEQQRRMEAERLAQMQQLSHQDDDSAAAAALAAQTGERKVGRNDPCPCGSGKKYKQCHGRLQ
Sequence of Chromo domain-containing protein 1 (Saccharomyces cerevisiae (strain ATCC 204508 / S288c) (Baker's yeast)) (P32657 whole entry, the tested form may be a part): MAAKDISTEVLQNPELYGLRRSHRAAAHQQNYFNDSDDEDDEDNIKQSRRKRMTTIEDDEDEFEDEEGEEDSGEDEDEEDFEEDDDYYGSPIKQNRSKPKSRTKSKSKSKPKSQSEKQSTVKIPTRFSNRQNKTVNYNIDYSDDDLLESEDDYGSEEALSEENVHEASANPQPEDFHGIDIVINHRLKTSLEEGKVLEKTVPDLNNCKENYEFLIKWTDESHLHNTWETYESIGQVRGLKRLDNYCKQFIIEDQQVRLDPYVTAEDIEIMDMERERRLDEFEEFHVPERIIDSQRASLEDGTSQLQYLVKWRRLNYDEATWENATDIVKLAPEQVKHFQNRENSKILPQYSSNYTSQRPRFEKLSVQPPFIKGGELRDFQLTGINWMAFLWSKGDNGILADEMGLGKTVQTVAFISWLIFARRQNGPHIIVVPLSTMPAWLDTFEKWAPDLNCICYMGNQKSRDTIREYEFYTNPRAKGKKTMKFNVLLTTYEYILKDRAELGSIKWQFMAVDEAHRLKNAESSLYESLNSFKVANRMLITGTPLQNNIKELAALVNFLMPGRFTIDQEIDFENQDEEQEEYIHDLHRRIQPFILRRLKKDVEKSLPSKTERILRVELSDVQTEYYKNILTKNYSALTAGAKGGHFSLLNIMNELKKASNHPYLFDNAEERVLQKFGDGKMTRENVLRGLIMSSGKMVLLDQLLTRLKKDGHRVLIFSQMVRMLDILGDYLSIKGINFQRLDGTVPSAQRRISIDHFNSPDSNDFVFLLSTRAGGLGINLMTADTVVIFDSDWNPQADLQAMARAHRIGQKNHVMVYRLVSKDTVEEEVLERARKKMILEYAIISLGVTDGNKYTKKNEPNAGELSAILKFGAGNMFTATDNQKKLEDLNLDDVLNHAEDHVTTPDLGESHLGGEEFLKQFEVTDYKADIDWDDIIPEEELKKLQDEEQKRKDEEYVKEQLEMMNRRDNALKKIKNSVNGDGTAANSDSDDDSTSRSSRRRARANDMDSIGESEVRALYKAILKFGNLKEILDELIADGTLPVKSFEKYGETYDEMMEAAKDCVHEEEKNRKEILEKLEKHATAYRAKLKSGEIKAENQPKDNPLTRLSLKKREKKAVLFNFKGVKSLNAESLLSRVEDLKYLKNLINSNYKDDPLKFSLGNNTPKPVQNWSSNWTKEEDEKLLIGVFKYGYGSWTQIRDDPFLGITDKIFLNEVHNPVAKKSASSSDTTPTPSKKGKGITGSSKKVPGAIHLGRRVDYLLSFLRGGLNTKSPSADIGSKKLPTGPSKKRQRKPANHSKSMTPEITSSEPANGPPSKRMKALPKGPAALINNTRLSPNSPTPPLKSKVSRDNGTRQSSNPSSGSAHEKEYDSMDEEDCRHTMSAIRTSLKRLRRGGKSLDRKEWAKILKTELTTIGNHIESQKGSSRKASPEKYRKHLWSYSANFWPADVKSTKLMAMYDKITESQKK
Sequence of Sialic acid-binding Ig-like lectin 9 (Homo sapiens) (Q9Y336 whole entry): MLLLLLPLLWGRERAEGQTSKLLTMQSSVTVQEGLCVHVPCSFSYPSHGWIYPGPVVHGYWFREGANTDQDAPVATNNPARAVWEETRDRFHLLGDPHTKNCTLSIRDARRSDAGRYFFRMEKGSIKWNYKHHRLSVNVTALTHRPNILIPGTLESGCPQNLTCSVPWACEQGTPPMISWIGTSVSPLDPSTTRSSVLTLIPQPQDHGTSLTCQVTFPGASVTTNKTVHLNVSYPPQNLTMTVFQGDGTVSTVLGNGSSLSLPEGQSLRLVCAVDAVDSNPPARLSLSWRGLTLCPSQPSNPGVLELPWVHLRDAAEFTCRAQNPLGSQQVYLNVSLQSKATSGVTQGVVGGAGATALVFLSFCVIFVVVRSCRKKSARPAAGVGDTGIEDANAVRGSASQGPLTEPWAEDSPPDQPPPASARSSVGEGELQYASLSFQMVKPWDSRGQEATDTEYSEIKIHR

As for `C=Cc1ccc(C(=O)N2CCCC(Nc3ccc(OC)cc3)C2)cc1` (stereo not given), the Percent Effect in assay [1] is -0.54%; in assay [2] it was 8.11%; in assay [3] it was 29%; in assay [4], 18.1%; with Trypanosoma cruzi, 5.41%; in [5], -1.43%. For the same molecule, the Percent Effect in assay [6] is 3.28%; in the assay filed under Homo sapiens, 12.3%; in assay [7] it was 10.1%; in [8], 19.5%; in assay [9], -8.46%.
Take `CC(C)(C)c1ccc(C2(C(=O)NCCS(N)(=O)=O)CC2)cc1`: the Percent Effect was -3.83% in assay [1]; 10.4% in assay [2]; 1.16% in assay [3]; 8.65% in assay [4]; 3.25% in the assay with Trypanosoma cruzi; -422% in [5]. Also, the Percent Effect in assay [6] was 8.98%; in the assay filed under Homo sapiens, 10.7%; in [7] it was 3.23%; in [8] it was 11.1%; in [9], -4.35%.
`COc1ccccc1CC(=O)NS(C)(=O)=O`: the Percent Effect in assay [1] is -4.83%; in [2], 5.2%; in [3], 1.28%; in [4], 1.8%; with Trypanosoma cruzi it was -1.87%; in assay [5] it was -1.42%. Also, the Percent Effect in assay [6] is 7.6%; in the assay listed under Homo sapiens, 20.4%; in assay [7], 4.85%; in assay [8], 14.6%; in assay [9], -6.74%.
As for `COc1ccccc1CN1C(=O)O[C@@H]2CN(c3nccs3)C[C@@H]21`, the Percent Effect was -8.53% in [1]; 0% in [2]; 2% in assay [3]; 2.51% in [4]; -5.75% with Trypanosoma cruzi; -3.12% in assay [5]. Moreover, the Percent Effect is 11.2% in assay [6]; 15.3% in the assay listed under Homo sapiens; 2.73% in [7]; 3.7% in assay [8]; -3.84% in assay [9].
As for `O=c1cc2c(nn1CN1CCN(c3ccccc3)CC1)CCC2`, the Percent Effect is -2.18% in assay [1]; 12% in assay [2]; -4.49% in assay [3]; 2.85% in assay [4]; 0% with Trypanosoma cruzi; -1.23% in [5]. The Percent Effect in assay [6] was 15%; in the assay listed under Homo sapiens, 11.5%; in [7], 6.35%; in [8], 15.4%; in assay [9], -9.54%.
In the case of `CC(C)c1noc(C(C)N2CCN(CCO)CC2)n1` (stereo not given), the Percent Effect in assay [1] is 0.448%; in [2], 21.6%; in assay [3], -14.5%; in assay [4] it was -3.22%; in the assay with Trypanosoma cruzi, -3.68%; in assay [5], -9.22%. Also, the Percent Effect in assay [6] was 12.2%; in the assay listed under Homo sapiens, 16.1%; in assay [7] it was 5.42%; in [8] it was 6.17%; in [9], -0.137%.
For the molecule `Cc1nn(C)c(C)c1NC(=O)CN1CCCC1c1noc(C2CC2)n1` (stereo not given), the Percent Effect in [1] was 2.36%; in assay [2], 13.7%; in assay [3], -14.8%; in assay [4], 1.88%; in the assay on Trypanosoma cruzi it was -0.196%; in [5], 3.64%. The Percent Effect is 20.6% in assay [6]; -0.924% in the assay listed under Homo sapiens; 6.45% in assay [7]; 12.5% in assay [8]; -7.02% in [9].
Turning to `Cc1nc(C)n(C2CCCN(C(=O)c3ccc4c(c3)COC4)C2)n1` (stereo not given), the Percent Effect in assay [1] was -2.83%; in assay [2], 13.5%; in assay [3], -5.96%; in assay [4] it was 7.05%; in the assay with Trypanosoma cruzi it was 7.15%; in assay [5] it was 2.4%. Moreover, the Percent Effect in [6] is -4.67%; in the assay listed under Homo sapiens, 6.78%; in assay [7], 2.97%; in assay [8] it was 11%; in [9], 0.576%.
In the case of `CCC(=O)N1CC[C@@H](c2ccc3ccccc3c2)[C@H](O)C1`, the Percent Effect in assay [1] was -3.58%; in assay [2] it was 8%; in assay [3], -2.44%; in [4], 14.3%; in the assay with Trypanosoma cruzi, 5.94%; in [5] it was 24%. Moreover, the Percent Effect in assay [6] is 16.2%; in the assay listed under Homo sapiens, 11.8%; in assay [7] it was 4.92%; in [8], 11.1%; in [9] it was -8.24%.
`Cc1ccc2c(c1)c(CNC(=O)C1CC(=O)N(C3CCCC3)C1)nn2C` (stereo not given): the Percent Effect was 1.21% in [1]; 0% in assay [2]; 4.01% in assay [3]; 6.8% in [4]; -7.34% with Trypanosoma cruzi; -1.43% in assay [5]. In addition, the Percent Effect is 21% in assay [6]; 10% in the assay filed under Homo sapiens; 3.7% in assay [7]; 0% in [8]; -5.94% in [9].

Values taken from ChEMBL document CHEMBL3988442, “University of Dundee, Small-Polar-MMV Screening Library” (2021).
